Measurements taken from PubChem BioAssay (NCATS).
Where “and” joins values, the source holds several entries; their conditions need not be identical. Equal values may be shown once. Inconclusive results are not listed. More than one record can exist for a structure, and the calls need not agree. Calls of active or inactive are those of the source. Unless noted, calls come from the whole dose curve; as a rule, active = well fitted curve in the direction sought with a large enough effect; inconclusive = small, poorly fitted or top-dose-only effect, or another doubt; inactive = no such curve, though single readings can be large; an effect the other way counts as inactive or inconclusive.

How the values were obtained:
Es-2 = assay: Primary qHTS to identify gynecologic anti-cancer compounds using libraries of approved drugs and bioactive compounds (AID 1345084); conditions: Gynecologic cancer cell panel viability, ATPlite luminescence, 48 h; series mostly up to 57.5 µM; note: nearly all actives have a fitted effect of over 55% in size; note: potency is the fitted concentration of half-maximal effect
Method in brief: (§1)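 Cells, 1,000 per well, plated 16 h, then exposed 48 h at 37 C to compounds. Viability by ATPlite luminescence after 15 min at room temperature.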

Hek293T = assay: as above; conditions: Gynecologic cancer cell panel viability, ATPlite luminescence, 48 h, control line for the selectivity index; series mostly up to 57.5 µM
Method in brief: as §1

JEG-3 = assay: as above; conditions: Gynecologic cancer cell panel viability, ATPlite luminescence, 48 h; series mostly up to 57.5 µM
Method in brief: as §1

OV90 = assay: as above; conditions: Gynecologic cancer cell panel viability, ATPlite luminescence, 48 h; series mostly up to 57.5 µM
Method in brief: as §1

PA-1 = assay: as above; conditions: Gynecologic cancer cell panel viability, ATPlite luminescence, 48 h; series mostly up to 57.5 µM
Method in brief: as §1

SKOV3 = assay: as above; conditions: Gynecologic cancer cell panel viability, ATPlite luminescence, 48 h; series mostly up to 57.5 µM
Method in brief: as §1

Tov-21-G = assay: as above; conditions: Gynecologic cancer cell panel viability, ATPlite luminescence, 48 h; series mostly up to 57.5 µM
Method in brief: as §1

Tov112D = assay: as above; conditions: Gynecologic cancer cell panel viability, ATPlite luminescence, 48 h; series mostly up to 57.5 µM
Method in brief: as §1

[1] = Drug repurposing screens with cells derived from glioblastoma tumor samples (AID 1345199); conditions: GBM patient neurospheres viability, ATP luminescence, 48 h; note: nearly all actives have a fitted effect of over 40% in size; note: potency is the fitted concentration of half-maximal effect; for activity, negative = cell killing: % is set by controls: 0 for no effect and ±100 for the full control effect
Method in brief: (§2)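 Primary testing used CD133+ neurospheres from four GBM patients, seven concentrations, 48 h exposure and ATP-based viability; confirmation added three slower-growing patient lines.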

astro = assay: as above; conditions: viability, ATP luminescence, 48 h; series mostly up to 45.9 µM
Method in brief: as §2

[2] = qHTS assay to identify inhibitors of the type 1 interferon - major histocompatibility complex class I in skeletal muscle: Counter screen cell viability and HiBit confirmation (AID 1347412); conditions: iHSKM muscle cells + IFN-b, HiBiT or CellTiter-Glo, 24 h, at 45.9 µM (top of the series); note: % is set by controls: 0 for no effect and ±100 for the full control effect; nearly all actives have a fitted effect of over 60% in size
Method in brief: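 Human myoblast knock-in line, 4.0 ng/ml IFN-beta stimulation, 24 h compound treatment. Endpoints: HiBiT lytic luminescence (HLA-B level) and CellTiter Glo (ATP). Dosing 12 concentrations, 3-fold steps, 46 uM highest final.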

HeLa = assay: Primary qHTS to identify gynecologic anti-cancer compounds using libraries of approved drugs and bioactive compounds (AID 1345084); conditions: Gynecologic cancer cell panel viability, ATPlite luminescence, 48 h; series mostly up to 57.5 µM; note: nearly all actives have a fitted effect of over 55% in size; note: potency is the fitted concentration of half-maximal effect
Method in brief: as §1

[3] = qHTS assay for small molecule activators of the human pregnane X receptor (PXR) signaling pathway (AID 720659; call rule not given here; note: 0% is about no effect)
[4] = target: Nuclear receptor subfamily 1 group I member 2 (Rattus norvegicus) (UniProt Q9R1A7); assay: qHTS assay for small molecule activators of the rat pregnane X receptor (rPXR) signaling pathway (AID 651751; call rule not given here; note: 0% is about no effect); conditions: rPXR reporter cells, luciferase (One-Glo), 24 h
Sequence of Nuclear receptor subfamily 1 group I member 2 (Rattus norvegicus) (Q9R1A7 whole entry, looked up): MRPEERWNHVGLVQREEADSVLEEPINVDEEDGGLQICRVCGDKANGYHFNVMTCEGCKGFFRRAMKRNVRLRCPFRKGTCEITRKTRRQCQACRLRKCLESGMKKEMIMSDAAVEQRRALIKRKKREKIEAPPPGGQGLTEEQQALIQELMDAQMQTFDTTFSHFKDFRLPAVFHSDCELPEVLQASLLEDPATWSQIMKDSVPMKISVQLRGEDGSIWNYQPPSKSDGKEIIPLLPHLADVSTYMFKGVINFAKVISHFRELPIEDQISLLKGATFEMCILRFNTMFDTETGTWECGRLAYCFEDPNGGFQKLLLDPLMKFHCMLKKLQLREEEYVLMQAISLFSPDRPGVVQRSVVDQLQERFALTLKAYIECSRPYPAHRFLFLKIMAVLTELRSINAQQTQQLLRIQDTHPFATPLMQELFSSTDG

[5] = at 45.9 µM (top of the series), tumour line B
[6] = at 45.9 µM (top of the series), tumour line D
[7] = at 46 µM (top of the series), tumour line A
[8] = at 46.1 µM (top of the series), tumour line C
[9] = at 20 µM (top of the series), tumour line C
[10] = at 21.2 µM (top of the series), tumour line B
[11] = at 21.2 µM (top of the series), tumour line D
[12] = at 21.3 µM (top of the series), tumour line A

NC(=O)c1cccnc1
inactive: Potency (Es-2) | Potency (Hek293T) | Potency (JEG-3) | Potency (OV90) | Potency (PA-1) | Potency (SKOV3) | Potency (Tov-21-G) | Potency (Tov112D) | activity, negative = cell killing [1, 5] -7.44% | activity, negative = cell killing [1, 6] -0.242% | activity, negative = cell killing [1, 7] -16% | activity, negative = cell killing [1, 8] 4.44% | Potency (astro)

CCC(=O)O[C@]1(C(=O)SCF)[C@H](C)C[C@H]2[C@@H]3C[C@H](F)C4=CC(=O)C=C[C@]4(C)[C@@]3(F)[C@@H](O)C[C@@]21C
inactive: Potency (Es-2) | Potency (Hek293T) | Potency (JEG-3) | Potency (OV90) | Potency (PA-1) | Potency (SKOV3) | Potency (Tov-21-G) | Potency (Tov112D) | activity, negative = cell killing [1, 9] -9.5% | activity, negative = cell killing [1, 10] -18.7% | activity, negative = cell killing [1, 11] 13.1% | activity, negative = cell killing [1, 12] -14.8% | Potency (astro) | activity change, negative = inhibition ([2]; HiBiT) -26.7% | activity change, negative = inhibition ([2]; Viability) 10%

CCCc1cc(C(N)=S)ccn1
inactive: Potency (Es-2) | Potency (Hek293T) | Potency (JEG-3) | Potency (OV90) | Potency (PA-1) | Potency (SKOV3) | Potency (Tov-21-G) | Potency (Tov112D) | activity, negative = cell killing [1, 5] -7.71% | activity, negative = cell killing [1, 6] -14.3% | activity, negative = cell killing [1, 8] 5.43% | Potency (astro)

O[C@@H](CNC[C@H](O)[C@H]1CCc2cc(F)ccc2O1)[C@@H]1CCc2cc(F)ccc2O1
active: Potency (SKOV3) 22.4 µM
inactive: Potency (Hek293T) | Potency (JEG-3) | activity change, negative = inhibition ([2]; HiBiT) 26% | activity change, negative = inhibition ([2]; Viability) -9.67%

CCCc1nc(C)c2c(=O)[nH]c(-c3cc(S(=O)(=O)N4CCN(CC)CC4)ccc3OCC)nn12
active: Potency ([1]; tumour line A) 17.8 µM
inactive: Potency (Es-2) | Potency (Hek293T) | Potency (JEG-3) | Potency (OV90) | Potency (SKOV3) | Potency (Tov-21-G) | Potency (Tov112D) | activity, negative = cell killing [1, 5] -13% | activity, negative = cell killing [1, 6] -20.9% | activity, negative = cell killing [1, 8] -8.37% | Potency (astro)

O=C(O)c1ccc(-n2nc(-c3ccccc3O)nc2-c2ccccc2O)cc1
inactive: Potency (SKOV3)
active: Potency (PA-1) 8.91 µM

CN1CCCC(n2nc(Cc3ccc(Cl)cc3)c3ccccc3c2=O)CC1 (configuration not stated)
active: Potency ([1]; tumour line A) 11.2 µM | Potency ([1]; tumour line D) 14.1 µM
inactive: Potency (Hek293T) | Potency (JEG-3) | Potency (SKOV3) | activity, negative = cell killing [1, 8] 4.16%

Cc1c(-c2ccc(O)cc2)n(Cc2ccc(OCCN3CCCCCC3)cc2)c2ccc(O)cc12
inactive: Potency (Hek293T) | Potency (JEG-3) | Potency (Tov-21-G)

CO[C@@H]1[C@@H](OC(N)=O)[C@@H](O)[C@H](Oc2ccc3c(O)c(NC(=O)c4ccc(O)c(CC=C(C)C)c4)c(=O)oc3c2C)OC1(C)C
inactive: Potency (HeLa) | Potency (Hek293T) | Potency (JEG-3) | Potency (OV90) | Potency (PA-1) | Potency (SKOV3) | Potency (Tov-21-G) | Potency (Tov112D) | activity, negative = cell killing [1, 9] -4.06% | activity, negative = cell killing [1, 10] -5.36% | activity, negative = cell killing [1, 11] -2.99% | activity, negative = cell killing [1, 12] -27.7% | Potency (astro)

CNCC[C@H](Oc1cccc2ccccc12)c1cccs1
inactive: Potency (JEG-3) | Potency (PA-1) | Potency (Tov-21-G) | Potency (Tov112D) | activity, negative = cell killing [1, 8] -0.487%
active: Potency (OV90) 28.2 µM | Potency (SKOV3) 20 µM | Potency ([1]; tumour line A) 3.55 µM | Potency ([1]; tumour line B) 28.2 µM | Potency ([1]; tumour line D) 17.8 µM

NC(N)=NC(N)=NCCc1ccccc1
inactive: Potency (Hek293T) | Potency (JEG-3) | Potency (Tov-21-G) | Potency (Tov112D) | activity, negative = cell killing [1, 10] -24.6% | activity, negative = cell killing [1, 12] -28.1% | activity, negative = cell killing [1, 5] -14.4% | Potency (astro) | outcome [3]
active: Potency (SKOV3) 14.1 µM | Potency ([1]; tumour line D) 25.1 µM

COc1cc([C@@H]2c3cc4c(cc3[C@H](O)[C@H]3COC(=O)[C@H]23)OCO4)cc(OC)c1OC
active: Potency (OV90) 0.355 µM | Potency (Tov-21-G) 0.199 µM

CCN(CC)CC#CCOC(=O)C(O)(c1ccccc1)C1CCCCC1 (configuration not stated)
inactive: activity, negative = cell killing [1, 5] -22.3% | Potency (astro)
active: Potency ([1]; tumour line A) 10 µM | Potency ([1]; tumour line C) 20.6 µM

CCN(CC)CCn1c(=O)c(Cc2ccc(OC)cc2)nc2ccccc21
active: Potency ([1]; tumour line A) 10 µM
inactive: activity, negative = cell killing [1, 5] -5.87% | activity, negative = cell killing [1, 6] -15.6% | activity, negative = cell killing [1, 8] 14.7%

CCCCOc1ccc(CC(=O)NO)cc1
inactive: Potency (HeLa) | Potency (Hek293T) | Potency (OV90) | activity, negative = cell killing [1, 9] 38.6% | activity, negative = cell killing [1, 10] -16.2% | activity, negative = cell killing [1, 11] -14.5% | Potency (astro)
active: Potency ([1]; tumour line A) 11.2 µM

C1CCC(C(CC2CCCCN2)C2CCCCC2)CC1 (configuration not stated)
active: Potency (Es-2) 28.2 µM | Potency (OV90) 25.1 µM | Potency (SKOV3) 7.94 µM | Potency (Tov-21-G) 31.6 µM | Potency (astro) 15.8 µM

CC(C)NCC(O)c1ccc(NS(C)(=O)=O)cc1 (configuration not stated)
inactive: activity, negative = cell killing [1, 5] -3.14% and -4.61% | activity, negative = cell killing [1, 6] -13.7% and -17.7% | activity, negative = cell killing [1, 7] -32.2% | activity, negative = cell killing [1, 8] -4.94% and -17%

Nc1nc(N)c2nc(CNc3ccc(C(=O)NC(CCC(=O)O)C(=O)O)cc3)cnc2n1 (configuration not stated)
inactive: max response [4] -7.99% | outcome [3]

CC(N)C12CC3CC(CC(C3)C1)C2 (configuration not stated)
inactive: Potency (Es-2) | Potency (Hek293T) | Potency (JEG-3) | Potency (PA-1) | Potency (SKOV3) | Potency (Tov-21-G) | Potency (Tov112D) | activity, negative = cell killing [1, 5] -2.45% | activity, negative = cell killing [1, 6] -5.43% | activity, negative = cell killing [1, 8] 5.06% | Potency (astro)
